# Reference: the supplement of paper PMC8728848
# Shown is part of a subset that was picked to be rich in the strongest signals.
# Legend:
# Assay in all cases: glycan array binding signal (z-score within array); higher = stronger binding
# Settings in all cases: glycan notation: IUPAC condensed, linker removed
# [1] = target: Gal(b1-4)GlcNAc(b1-3)Gal(b1-4)GlcNAc(b1-6)[Gal(b1-3)]GalNAc
# Procedure, shortened: (§1)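 The binding signal is a Z-score computed within each array and averaged over linkers. Arrays of the same protein sequence at different concentrations or buffers were also averaged together. Data originate from 3228 arrays in the Consortium for Functional Glycomics database, kept only where the protein sequence was available.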
# [2] = target: Gal3S(b1-4)[Fuc(a1-3)]GlcNAc6S
# Procedure, shortened: as §1
# Gal3S6S(b1-4)GlcNAc6S = target: Gal3S6S(b1-4)GlcNAc6S
# Procedure, shortened: as §1
# Gal6P(b1-4)GlcNAc = target: Gal6P(b1-4)GlcNAc
# Procedure, shortened: as §1
# GalNAc(b1-4)GlcNAc = target: GalNAc(b1-4)GlcNAc
# Procedure, shortened: as §1
# GalNAc4S6S(b1-4)GlcNAc = target: GalNAc4S6S(b1-4)GlcNAc
# Procedure, shortened: as §1
# GalNAc6S(b1-4)GlcNAc = target: GalNAc6S(b1-4)GlcNAc
# Procedure, shortened: as §1
# Glc(b1-4)Glc = target: Glc(b1-4)Glc
# Procedure, shortened: as §1
# [3] = target: GlcNAc(a1-4)Gal(b1-4)GlcNAc
# Procedure, shortened: as §1
# [4] = target: GlcNAc(a1-4)Gal(b1-4)GlcNAc(b1-3)Gal(b1-4)GlcNAc(b1-3)Gal(b1-4)GlcNAc
# Procedure, shortened: as §1
# [5] = target: GlcNAc(b1-3)Gal(b1-4)GlcNAc(b1-3)Gal(b1-4)GlcNAc
# Procedure, shortened: as §1
# [6] = target: GlcNAc(b1-3)Gal(b1-4)GlcNAc(b1-3)Gal(b1-4)GlcNAc(b1-2)Man(a1-3)[GlcNAc(b1-3)Gal(b1-4)GlcNAc(b1-3)Gal(b1-4)GlcNAc(b1-2)Man(a1-6)]Man(b1-4)GlcNAc(b1-4)[Fuc(a1-6)]GlcNAc
# Procedure, shortened: as §1
# [7] = target: GlcNAc(b1-6)Gal(b1-4)GlcNAc
# Procedure, shortened: as §1
# [8] = target: GlcNAc6S(b1-3)Gal(b1-4)GlcNAc
# Procedure, shortened: as §1
# [9] = target: Man(a1-2)Man(a1-3)[Man(a1-2)Man(a1-6)]Man
# Procedure, shortened: as §1
# [10] = target: Man(a1-2)Man(a1-6)[Man(a1-3)]Man(a1-6)[Man(a1-2)Man(a1-2)Man(a1-3)]Man
# Procedure, shortened: as §1
# [11] = target: Man(a1-3)[Man(a1-6)]Man(b1-4)GlcNAc(b1-4)[Fuc(a1-6)]GlcNAc
# Procedure, shortened: as §1
# [12] = target: Neu5Ac(a2-3)Gal(b1-3)GalNAc
# Procedure, shortened: as §1
# [13] = target: Neu5Ac(a2-3)Gal(b1-3)GalNAc(b1-4)[Neu5Ac(a2-3)]Gal(b1-4)Glc
# Procedure, shortened: as §1
# [14] = target: Neu5Ac(a2-3)Gal(b1-3)GalNAc(b1-4)[Neu5Ac(a2-8)Neu5Ac(a2-3)]Gal(b1-4)Glc
# Procedure, shortened: as §1
# [15] = target: Neu5Ac(a2-3)Gal(b1-4)GlcNAc(b1-2)Man(a1-3)[Neu5Ac(a2-3)Gal(b1-4)GlcNAc(b1-2)Man(a1-6)]Man(b1-4)GlcNAc(b1-4)[Fuc(a1-6)]GlcNAc
# Procedure, shortened: as §1
# [16] = target: Neu5Ac(a2-3)Gal(b1-4)GlcNAc(b1-3)Gal(b1-4)GlcNAc
# Procedure, shortened: as §1
# [17] = target: Neu5Ac(a2-6)Gal(b1-4)GlcNAc(b1-2)Man
# Procedure, shortened: as §1
# [18] = target: Neu5Ac(a2-6)Gal(b1-4)GlcNAc(b1-2)Man(a1-6)[Man(a1-3)]Man(b1-4)GlcNAc(b1-4)GlcNAc
# Procedure, shortened: as §1
# [19] = target: Neu5Ac(a2-6)Gal(b1-4)GlcNAc(b1-3)Gal(b1-3)GlcNAc
# Procedure, shortened: as §1
# [20] = target: Neu5Ac(a2-6)GalNAc(b1-4)GlcNAc6S
# Procedure, shortened: as §1
# [21] = target: Neu5Ac(a2-8)Neu5Ac(a2-3)Gal(b1-3)GalNAc(b1-4)[Neu5Ac(a2-3)]Gal(b1-4)Glc
# Procedure, shortened: as §1
# [22] = target: Neu5Ac(a2-8)Neu5Ac(a2-8)Neu5Ac(a2-8)Neu5Ac(a2-3)[GalNAc(b1-4)]Gal(b1-4)Glc
# Procedure, shortened: as §1
# [23] = target: Neu5Ac9Ac(a2-3)Gal(b1-3)GlcNAc
# Procedure, shortened: as §1
# Neu5Gc(a2-6)GalNAc = target: Neu5Gc(a2-6)GalNAc
# Procedure, shortened: as §1
binder,measurement,setting,value
"AT1G80310(18) (Arabidopsis thaliana), Q0WP36 (protein) METTTTPLLPGDRSRCGWLRRRLRLKNPLSSELSGAVGDLGTFIPIVLTLTLVSNLDLSTTLIFTGFYNIATGLLFDIPMPVQPMKSIAAVAVSESPHLTPSQIAAAGASTAATLLLLGATGAMSFLYNIIPLPVVRGVQLSQGLQFAFTAIKYVRFNYDTATLKPSSSPRIWLGLDGLILALAALLFIILSTGSGNDREAEDGDLAETSSNESQSRRRRLRLLSSIPSALIVFALGLVLCFIRDPSIFKDLKFGPSKFHILRISWDDWKIGFLRAAIPQIPLSVLNSVIAVCKLSNDLFDKELSATTVSISVGVMNLIGCWFGAMPVCHGAGGLAGQYRFGARSGLSVIFLGIGKLIVGLVFGNSFVRILSQFPIGILGVLLLFAGIELAMASKDMNSKEDSFIMLVCAAVSMTGSSAALGFGCGVVLYLLLKLRTLDCSSVTLFSRSSDESQVDSEAAPRDV",glycan array binding signal (z-score),[1],-0.516
same,glycan array binding signal (z-score),[2],-0.286
same,glycan array binding signal (z-score),Gal3S6S(b1-4)GlcNAc6S,0.953
same,glycan array binding signal (z-score),Gal6P(b1-4)GlcNAc,0.119
same,glycan array binding signal (z-score),GalNAc(b1-4)GlcNAc,3.09
same,glycan array binding signal (z-score),GalNAc4S6S(b1-4)GlcNAc,3.56
same,glycan array binding signal (z-score),GalNAc6S(b1-4)GlcNAc,2.89
same,glycan array binding signal (z-score),Glc(b1-4)Glc,1.3
same,glycan array binding signal (z-score),[3],-0.622
same,glycan array binding signal (z-score),[4],0.229
same,glycan array binding signal (z-score),[5],-0.512
same,glycan array binding signal (z-score),[6],1.31
same,glycan array binding signal (z-score),[7],-0.608
same,glycan array binding signal (z-score),[8],0.436
same,glycan array binding signal (z-score),[9],-0.796
same,glycan array binding signal (z-score),[10],-0.243
same,glycan array binding signal (z-score),[11],-0.517
same,glycan array binding signal (z-score),[12],0.654
same,glycan array binding signal (z-score),[13],-0.383
same,glycan array binding signal (z-score),[14],4.16
same,glycan array binding signal (z-score),[15],-0.895
same,glycan array binding signal (z-score),[16],-0.967
same,glycan array binding signal (z-score),[17],-0.534
same,glycan array binding signal (z-score),[18],-0.892
same,glycan array binding signal (z-score),[19],-0.646
same,glycan array binding signal (z-score),[20],-0.543
same,glycan array binding signal (z-score),[21],-0.86
same,glycan array binding signal (z-score),[22],-0.09
same,glycan array binding signal (z-score),[23],-0.052
same,glycan array binding signal (z-score),Neu5Gc(a2-6)GalNAc,0.551
